Results from PubChem BioAssay.
Calls of active or inactive are those of the source.

Legend:
[1] = test system: XIP peptide (Xip251-270) binding; experiment: small-molecule binders of XIP peptide, primary screen, biochemical, small-molecule microarray, fluorescence 635/667 nm, 0.1 µg/mL protein (AID 1182); details: fluorescent protein binding, 635 nm, higher = more signal, called active from +8 up or from −8 down
XIP peptide (Xip251-270) = experiment: small-molecule binders of XIP peptide, primary screen, biochemical, small-molecule microarray, fluorescence 635/667 nm, 0.5 µg/mL protein (AID 1183); details: small-molecule microarray binding, fluorescence 635 nm; higher = more signal
[2] = Plasmodium falciparum growth inhibition, primary screen, strain 3D7, DAPI fluorescence, 100 nL (AID 1184);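 further: parasites grown inside human red blood cells in medium with human serum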; details: P. falciparum 3D7 growth, 3 d, higher = more signal
[3] = target: Homeobox protein Hox-A13 (Mus musculus) (UniProt Q62424); experiment: inhibitors of HoxA13-DNA binding, primary screen, biochemical, fluorescence polarization, labeled oligonucleotide (AID 1185); details: 15 min, higher = more signal, called active from +8 up or from −8 down
Chain of Homeobox protein Hox-A13 (Mus musculus) (Q62424 whole entry, looked up): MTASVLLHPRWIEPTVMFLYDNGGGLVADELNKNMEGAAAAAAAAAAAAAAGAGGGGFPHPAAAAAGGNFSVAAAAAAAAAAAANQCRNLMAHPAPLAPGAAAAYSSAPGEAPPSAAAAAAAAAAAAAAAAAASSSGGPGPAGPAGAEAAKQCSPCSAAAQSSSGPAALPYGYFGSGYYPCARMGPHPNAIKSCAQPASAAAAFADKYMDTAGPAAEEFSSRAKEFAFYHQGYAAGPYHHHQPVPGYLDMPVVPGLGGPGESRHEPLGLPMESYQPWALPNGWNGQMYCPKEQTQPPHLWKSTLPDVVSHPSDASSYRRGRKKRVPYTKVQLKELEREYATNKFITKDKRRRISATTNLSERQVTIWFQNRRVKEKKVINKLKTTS

Structure (SMILES): C[C@@H](c1ccccc1)N1C(=O)[C@H]2[C@H]3[C@H](O)[C@H](O)CC(=NO[C@@H]4O[C@H](CO)[C@@H](O)[C@H](O)[C@H]4O)[C@@H]3CC[C@H]2C1=O
- composite z-score [1]: -0.0769 (inactive)
- composite z-score (XIP peptide (Xip251-270)): 0.438
- z-score [2]: -2.33
- z-score [3]: 0.174 (inactive)

Structure (SMILES): CO[C@@H]1COC(=O)[C@@H](C)NC(=O)CC=C[C@@H](C)[C@H](NS(=O)(=O)c2ccc(C)cc2)COC(=O)[C@H](C)NC(=O)CC=C[C@H]1C
- composite z-score [1]: 0.199 (inactive)
- composite z-score (XIP peptide (Xip251-270)): 0.113
- z-score [2]: 0.327
- z-score [3]: -0.348 (inactive)

Structure (SMILES): CC(C)CON=C1C[C@@H](O)[C@@H](O)[C@@H]2[C@@H]3C(=O)N(C[C@@H]4CCCO4)C(=O)[C@@H]3CC[C@@H]12
- composite z-score [1]: -0.0867 (inactive)
- composite z-score (XIP peptide (Xip251-270)): 0.205
- z-score [2]: 0.192
- z-score [3]: -0.771 (inactive)

Structure (SMILES): CO[C@@H]1C=CCC(=O)N2CCC[C@H]2C(=O)OC[C@@H](C)C(=O)OC[C@H]1C
- composite z-score [1]: 0.229 (inactive)
- composite z-score (XIP peptide (Xip251-270)): 0.826
- z-score [2]: 0.432
- z-score [3]: 0.772 (inactive)

Structure (SMILES): CCC1=NOC(CCC2CC(OC(=O)NCc3cccc4c3OCO4)CC3(CCCC(COC(=O)NCCc4ccccc4OC)O3)O2)C1 (stereo not given)
- composite z-score [1]: 1.87 (inactive)
- composite z-score (XIP peptide (Xip251-270)): 0.357
- z-score [2]: -0.95
- z-score [3]: -6.1 (inactive)

Structure (SMILES): COc1cccc([C@H]2Oc3ccc(OC)cc3C(=NO[C@@H](C)c3cn([C@H](CO)Cc4ccccc4)nn3)[C@@H]2O)c1
- composite z-score [1]: 0.213 (inactive)
- composite z-score (XIP peptide (Xip251-270)): 0.502
- z-score [2]: -0.868
- z-score [3]: -6.48 (inactive)

Structure (SMILES): CC(C)(C)N1C(=O)[C@H]2[C@H]3[C@H](O)[C@H](O)CC(=O)[C@@H]3CC[C@H]2C1=O
- composite z-score [1]: -0.138 (inactive)
- composite z-score (XIP peptide (Xip251-270)): 0.419
- z-score [2]: -0.507
- z-score [3]: -0.472 (inactive)

Structure (SMILES): COc1cc(O)c(C(=O)C=Cc2ccc3c(c2)OCO3)c(OC)c1
- composite z-score [1]: -0.156 (inactive)
- composite z-score (XIP peptide (Xip251-270)): -0.218
- z-score [2]: -0.973
- z-score [3]: -0.978 (inactive)

Structure (SMILES): COc1cccc([C@H]2Oc3ccc(OC)cc3C(=NOC[C@@H](O)[C@H]3O[C@@H]4OC(C)(C)O[C@@H]4[C@H]3O)[C@@H]2O)c1
- composite z-score [1]: -0.815 (inactive)
- composite z-score (XIP peptide (Xip251-270)): 0.697
- z-score [2]: 0.187
- z-score [3]: -3.04 (inactive)

Structure (SMILES): CCCCC#C[C@@H]1C=C[C@H](Oc2ccc(C(=O)OC)cc2)[C@@H](COC(=O)OCC)O1
- composite z-score [1]: -0.464 (inactive)
- composite z-score (XIP peptide (Xip251-270)): 0.522
- z-score [2]: -0.332
- z-score [3]: -5.73 (inactive)

Structure (SMILES): C=CC1=C[C@H](O)[C@@H]2O[C@@H]2C12OCCCO2
- composite z-score [1]: -0.49 (inactive)
- composite z-score (XIP peptide (Xip251-270)): 0.343
- z-score [2]: -0.706
- z-score [3]: -1.87 (inactive)

Structure (SMILES): CC(C)(C)N1C(=O)[C@H]2[C@H]3[C@H](O)[C@H](O)CC(=NO[C@@H]4O[C@H](CO)[C@@H](O)[C@H](O)[C@H]4O)[C@H]3CC[C@H]2C1=O
- composite z-score [1]: 0.0127 (inactive)
- composite z-score (XIP peptide (Xip251-270)): 0.271
- z-score [2]: -1.62
- z-score [3]: -4.08 (inactive)

Structure (SMILES): CC(C)=CCCC(C)=CCON=C1C[C@@H](O)[C@@H](O)[C@@H]2[C@@H]3C(=O)N(Cc4ccccc4)C(=O)[C@@H]3CC[C@@H]12
- composite z-score [1]: 0.146 (inactive)
- composite z-score (XIP peptide (Xip251-270)): 0.703
- z-score [2]: 0.83
- z-score [3]: -0.241 (inactive)

Structure (SMILES): CCOC(=O)NN=C1C[C@@H](O)[C@@H](O)[C@@H]2[C@@H]3C(=O)N([C@@H](C)c4ccccc4)C(=O)[C@@H]3CC[C@H]12
- composite z-score [1]: 0.0004 (inactive)
- composite z-score (XIP peptide (Xip251-270)): -0.0286
- z-score [2]: -0.125
- z-score [3]: -1.52 (inactive)

Structure (SMILES): CCOC(=O)[C@H](CC(C)C)NC(=O)CCC1CC(OC(=O)NCc2cccc3ccccc23)CC2(CCCC(COC(=O)NCC3CCCCC3)O2)O1 (stereo not given in full)
- composite z-score [1]: -0.145 (inactive)
- composite z-score (XIP peptide (Xip251-270)): 0.539
- z-score [2]: -2.01
- z-score [3]: -4.22 (inactive)

Structure (SMILES): O=C1CCCC=C1C(O)CCCCBr (stereo not given)
- composite z-score [1]: 0.26 (inactive)
- composite z-score (XIP peptide (Xip251-270)): -0.165
- z-score [2]: -1.76
- z-score [3]: -5.96 (inactive)

Structure (SMILES): C[C@H]1COC(=O)[C@@H]2CCCN2C(=O)[C@@H](C)COC(=O)[C@H](Cc2ccccc2)NC1=O
- composite z-score [1]: -0.102 (inactive)
- composite z-score (XIP peptide (Xip251-270)): 0.435
- z-score [2]: -0.735
- z-score [3]: 0.163 (inactive)

Structure (SMILES): CCOC(=O)[C@H](CC(C)C)NC(=O)CCC1CC(OC(=O)NCc2ccc3c(c2)OCO3)CC2(CCCC(COC(=O)NCCCN3CCCC3=O)O2)O1 (stereo not given in full)
- composite z-score [1]: -0.228 (inactive)
- composite z-score (XIP peptide (Xip251-270)): 0.6
- z-score [2]: -1.61
- z-score [3]: -5.69 (inactive)

Structure (SMILES): COc1ccc(COC(=O)NN=C2C[C@@H](O)[C@@H](O)[C@@H]3[C@@H]4C(=O)N(c5ccc(F)cc5F)C(=O)[C@@H]4CC[C@H]23)cc1
- composite z-score [1]: 0.051 (inactive)
- composite z-score (XIP peptide (Xip251-270)): 0.393
- z-score [2]: -1.93
- z-score [3]: -6.79 (inactive)

Structure (SMILES): O=C(NN=C1C[C@@H](O)[C@@H](O)[C@@H]2[C@@H]3C(=O)N(C4CCCCC4)C(=O)[C@@H]3CC[C@@H]12)OCc1ccccc1
- composite z-score [1]: 0.152 (inactive)
- composite z-score (XIP peptide (Xip251-270)): -0.0414
- z-score [2]: -0.321
- z-score [3]: -3.09 (inactive)
